In PubChem BioAssay (NCATS):
Inconclusive results are not listed. Calls of active or inactive are those of the source. Calls come from the whole dose curve; as a rule, active = well fitted curve in the direction sought with a large enough effect; inconclusive = small, poorly fitted or top-dose-only effect, or another doubt; inactive = no such curve, though single readings can be large; an effect the other way counts as inactive or inconclusive.

Legend:
[1] = S16 Schwann cell viability assay (CellTiter-Glo assay) (AID 624031);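 note: cellular ATP luminescence as a viability measure; nearly all actives have a fitted effect of over 70% in size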
Outline: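 Native S16 Schwann cells (rat), serum-containing medium, overnight attachment then 24 h drug exposure at 37 °C/5% CO2. CellTiter-Glo ATP signal; normalized to cell-free and vehicle wells.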

[2] = test system: 7G8; assay: qHTS profiling for inhibitors of Plasmodium falciparum proliferation (AID 504749); note: nearly all actives have a fitted effect of over 60% in size; note: potency is the fitted concentration of half-maximal effect; details: P. falciparum in erythrocytes, SYBR Green DNA, 72 h; series mostly up to 12.8 µM
Outline: (§1)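 SYBR Green fluorescence of parasite DNA, read after lysis and overnight dark incubation, measured growth over 72 h in erythrocyte culture at 0.3% parasitemia and 2.5% hematocrit. Data normalised to DMSO and 0.29 uM artemisinin, with plate-drift correction.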

[3] = test system: ATS189; assay: as above; details: P. falciparum in erythrocytes, SYBR Green DNA, 72 h; series mostly up to 12.8 µM
Outline: as §1

[4] = test system: ATS95; assay: as above; details: P. falciparum in erythrocytes, SYBR Green DNA, 72 h; series mostly up to 12.8 µM
Outline: as §1

[5] = test system: C2A; assay: as above; details: P. falciparum in erythrocytes, SYBR Green DNA, 72 h; series mostly up to 12.8 µM
Outline: as §1

[6] = test system: CP185; assay: as above; details: P. falciparum in erythrocytes, SYBR Green DNA, 72 h; series mostly up to 12.8 µM
Outline: as §1

[7] = test system: CP211; assay: as above; details: P. falciparum in erythrocytes, SYBR Green DNA, 72 h; series mostly up to 12.8 µM
Outline: as §1

[8] = test system: CP215; assay: as above; details: P. falciparum in erythrocytes, SYBR Green DNA, 72 h; series mostly up to 28.7 µM
Outline: as §1

[9] = test system: CP217; assay: as above; details: P. falciparum in erythrocytes, SYBR Green DNA, 72 h; series mostly up to 12.8 µM
Outline: as §1

[10] = test system: CP237; assay: as above; details: P. falciparum in erythrocytes, SYBR Green DNA, 72 h; series mostly up to 12.8 µM
Outline: as §1

[11] = test system: CP252; assay: as above; details: P. falciparum in erythrocytes, SYBR Green DNA, 72 h; series mostly up to 12.8 µM
Outline: as §1

[12] = test system: CP305; assay: as above; details: P. falciparum in erythrocytes, SYBR Green DNA, 72 h; series mostly up to 12.8 µM
Outline: as §1

[13] = test system: CP335; assay: as above; details: P. falciparum in erythrocytes, SYBR Green DNA, 72 h; series mostly up to 12.8 µM
Outline: as §1

[14] = test system: DIV30; assay: as above; details: P. falciparum in erythrocytes, SYBR Green DNA, 72 h; series mostly up to 12.8 µM
Outline: as §1

[15] = test system: ECU; assay: as above; details: P. falciparum in erythrocytes, SYBR Green DNA, 72 h; series mostly up to 12.8 µM
Outline: as §1

[16] = test system: HB3; assay: as above; details: P. falciparum in erythrocytes, SYBR Green DNA, 72 h; series mostly up to 12.8 µM
Outline: as §1

[17] = test system: P93_24; assay: as above; details: P. falciparum in erythrocytes, SYBR Green DNA, 72 h; series mostly up to 12.8 µM
Outline: as §1

[18] = test system: TAB113; assay: as above; details: P. falciparum in erythrocytes, SYBR Green DNA, 72 h; series mostly up to 12.8 µM
Outline: as §1

[19] = qHTS Assay for Identification of Small Molecule Agonists for Thrombopoietin (TPO) Signaling Pathway (AID 917)
Outline: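 Stimulation at the TPO EC50 (26 pM final) was used to detect activators. Ba/F3 mouse cells bearing human TPO receptor and a luciferase reporter under the Glycoprotein IIb promoter were exposed to compounds for 24 hrs at 37 C.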

[20] = target: Cytochrome P450 3A4 (Homo sapiens) (UniProt P08684); assay: qHTS Assay for Activators of Cytochrome P450 3A4 (AID 885); note: nearly all actives have a fitted effect of over 65% in size
Outline: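 Luminescent readout of luciferin formed from 25 uM Luciferin-PPXE (KM level) by 20 nM CYP3A4 in 200 mM KPO4, with 60 min NADPH-driven reaction at room temperature after 10 min compound exposure. Ketoconazole (57 uM) defined 100% inhibition.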

Measured: Potency

Cytochrome P450 3A4 (Homo sapiens), sequence (P08684 whole entry, looked up): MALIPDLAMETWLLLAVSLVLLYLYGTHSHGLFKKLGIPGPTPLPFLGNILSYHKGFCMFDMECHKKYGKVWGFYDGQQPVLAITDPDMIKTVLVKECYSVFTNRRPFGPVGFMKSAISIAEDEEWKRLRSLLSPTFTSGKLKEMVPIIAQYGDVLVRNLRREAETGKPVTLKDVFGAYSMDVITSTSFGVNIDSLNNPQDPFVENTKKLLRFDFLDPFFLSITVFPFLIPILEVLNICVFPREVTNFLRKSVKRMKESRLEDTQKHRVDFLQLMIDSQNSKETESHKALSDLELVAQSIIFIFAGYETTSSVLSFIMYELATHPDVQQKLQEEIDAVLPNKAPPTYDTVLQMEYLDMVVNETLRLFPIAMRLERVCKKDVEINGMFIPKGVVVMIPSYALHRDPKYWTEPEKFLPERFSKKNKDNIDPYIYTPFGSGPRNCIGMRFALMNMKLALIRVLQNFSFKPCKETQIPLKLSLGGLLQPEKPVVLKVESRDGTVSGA

NC(=O)OC[C@H](O)COc1ccc(Cl)cc1
inactive: [1] | [2] | [3] | [4] | [5] | [6] | [7] | [8] | [9] | [10] | [11] | [12] | [13] | [14] | [15] | [16] | [17] | [18]

CCN(CC)CCC[C@H](C)Nc1ccnc2cc(Cl)ccc12
active: [2] 1000 nM | [4] 10000 nM | [5] 3550 nM | [6] 4470 nM | [7] 6750 nM | [10] 4470 nM | [12] 2690 nM | [13] 12000 nM | [14] 6750 nM | [15] 2240 nM | [16] 316 nM | [17] 2820 nM
inactive: [19] | [1]

NS(=O)(=O)c1cc([C@@]2(O)NC(=O)c3ccccc32)ccc1Cl
inactive: [1] | [2] | [3] | [4] | [5] | [6] | [7] | [8] | [9] | [10] | [11] | [12] | [13] | [14] | [15] | [16] | [17] | [18]

CCN(CC)CCC[C@H](C)Nc1c2ccc(Cl)cc2nc2ccc(OC)cc12
inactive: [20] | [1]
active: [2] 282 nM | [3] 891 nM | [4] 631 nM | [5] 447 nM | [6] 708 nM | [7] 1510 nM | [8] 1690 nM | [9] 794 nM | [10] 316 nM | [11] 794 nM | [12] 379 nM | [13] 536 nM | [14] 1070 nM | [15] 447 nM | [16] 251 nM | [17] 562 nM | [18] 891 nM

CCC[C@H]1C(=O)N2C(N(C)C)=Nc3ccc(C)cc3N2C1=O
inactive: [1] | [2] | [3] | [4] | [5] | [6] | [7] | [8] | [9] | [10] | [11] | [12] | [13] | [14] | [15] | [16] | [17] | [18]

CN(N=O)C(=O)N[C@H]1[C@@H](O)[C@H](O)[C@H](CO)O[C@@H]1O
inactive: [1] | [2] | [3] | [4] | [5] | [6] | [7] | [8] | [9] | [10] | [11] | [12] | [13] | [14] | [15] | [16] | [17] | [18]

CN1Cc2c(N)cccc2[C@H](c2ccccc2)C1
inactive: [20] | [19]

COCCc1ccc(OC[C@H](O)CNC(C)C)cc1
inactive: [19] | [1] | [2] | [3] | [4] | [5] | [6] | [7] | [8] | [9] | [10] | [11] | [12] | [13] | [14] | [15] | [16] | [17] | [18]

CO[C@H]1C[C@@H](O[C@@H]2[C@H](C)[C@H](O[C@@H]3O[C@@H](C)C[C@@H](N(C)C)[C@@H]3O)[C@H](C)C[C@]3(CO3)C(=O)[C@H](C)[C@H](O)[C@H](C)[C@H](C)OC(=O)[C@@H]2C)O[C@@H](C)[C@H]1O
inactive: [20] | [1] | [2] | [3] | [4] | [5] | [6] | [7] | [8] | [9] | [10] | [11] | [12] | [13] | [14] | [15] | [16] | [17] | [18]

COc1ccccc1OC[C@H](O)COC(N)=O
inactive: [1] | [2] | [3] | [4] | [5] | [6] | [7] | [8] | [9] | [10] | [11] | [12] | [13] | [14] | [15] | [16] | [17] | [18]
